# Assay outcomes deposited in PubChem BioAssay by Broad Institute.
# Tg IFNy HTS – T. gondii growth inhibition under IFN-gamma. Toxoplasma gondii growth in IFN-gamma-treated host cells; hits give low values. AID 1259416. 3.8% of 69,000 active. activity change, negative = inhibition, % (concentration not given with the values); in the data active means activity change below about -70%, passing the limit was not always enough;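 further: host cells are HeLa cells infected with Toxoplasma gondii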
# * = called active by the depositor; ! = not confirmed by another sample. Many of the other results were omitted from the sample, so hits are more common in it than they were.
SMILES,Tg IFNy HTS
O=C(CSc1n[nH]c(=O)n1-c1ccccc1C(F)(F)F)c1ccc(F)cc1,-28.9
O=C(NC1CCCC1)N1CC[C@H]2CN(Cc3ccc(Cl)cc3)S(=O)(=O)[C@@H]2CC1,-89.3*
COc1ccc(S(=O)(=O)NCCc2csc(-c3ccc(Cl)cc3)n2)cc1OC,36.6
O=S(=O)(c1ccc2c(c1)CCCC2)N1CCC2(CC1)NCCN=C2NCc1cc(F)cc(F)c1,-43.1
COc1ccc(CN(C)C[C@H]2OCCCC[C@H](C)Oc3ccc(NC(=O)C4CCCCC4)cc3C(=O)N([C@@H](C)CO)C[C@@H]2C)cc1,270.5
Cn1cc(N2C[C@@H]3CN(Cc4ccoc4)C[C@H]3C2=O)cn1,14.0
CCCNC(=O)N1CC2(CCN(S(=O)(=O)c3ccccc3)CC2)c2c(n(C)c3cc(OC)ccc23)[C@H]1CO,-57.7
Clc1ncnc2sc(-c3ccccc3)cc12,61.7
COc1ccc2[nH]c(C(=O)N(C)CCc3noc(C(C)C)n3)c(C)c2c1,0.0
NC(=O)c1cncc(-c2ccc(F)cc2Cl)c1,1.8
COc1ccc(CNC(=O)c2nc(Cn3c(C(F)F)nc4ccccc43)no2)cc1,-30.6
Cc1c(-c2ccccc2)sc(N)c1C#N,-11.6
Cc1ccc(NC(=O)Nc2ccc(-c3nc(-c4ccccc4)co3)cc2)cc1,23.8
Cc1nc(C)n(CC(C)C(=O)N2CCc3c(ncnc3N(C)C)C2)n1 (centres undefined),3.0
O=c1[nH]c(NC2CCN(Cc3nnnn3Cc3ccccc3)CC2)nc2c1CCCC2,-15.7
Cc1ccc(NS(=O)(=O)c2cc3c4c(c2)CCN4C(=O)CC3)cc1C,-94.9*
Cc1nn2c3ccccc3n(CC(=O)c3ccco3)c2nc1=O,1.8
COCCN1CCC2(CCN2Cc2csc(C)n2)C1 (centres undefined),11.4
C[C@H](CO)N1C[C@H](C)[C@H](CN(C)S(=O)(=O)c2cccc(F)c2)Oc2ncc(C#CC3(O)CCCC3)cc2C1=O,60.4
c1ccc(-c2cc3c(N4CCc5ccccc54)ncnc3s2)cc1,-42.7
CC1(C)CC2(CCCN(Cc3nc4c(c(=O)[nH]3)C3(CCCCC3)Cc3ccccc3-4)C2)CCO1 (centres undefined),-85.2*
CNC(=O)[C@H]1C[C@@H]2CN(CC3CCOCC3)C[C@@H]2N1C,-1.4
C=C[C@H]1CN2CC[C@H]1C[C@H]2[C@H](O)c1ccnc2ccc(OC)cc12,-85.0*
Cc1cnc(C)c(N2CCN(Cc3ccc(C4CCCO4)s3)CC2)n1 (centres undefined),-6.5
COc1cccc(C)c1C(=O)N1CCOC(c2ccc(Cl)c(Cl)c2)C1 (centres undefined),-77.0*
SMILES,Tg IFNy HTS
O=C(Cc1ccc(N2CCNC2=O)cc1)N1CCC2(CCCO2)CC1,6.1
Cc1ccc2c(c1)cc(C(=O)NCCc1nc3cc(C)c(C)cc3[nH]1)n2C,6.5
COc1cccc(-c2nc3c(s2)CN(S(=O)(=O)c2ccccc2Cl)CC3)c1,-102.2*
O=C(NCCc1csc(-c2ccccc2)n1)c1cccc(Cl)c1,137.9
Cc1cccc(CN2CCCC3(CCN(S(=O)(=O)c4ccc(F)cc4)C3)C2)n1 (centres undefined),-9.5
NC(=O)c1cnc2n1CCN(C(=O)c1scc3c1OCCO3)C2,-2.0
C[C@H](CO)N1C[C@H](C)[C@@H](CN(C)C(=O)Cc2cccnc2)Oc2cc(C#Cc3ccccc3F)ccc2S1(=O)=O,-107.7*
COc1ccc(S(=O)(=O)N(C)C[C@@H]2Oc3ccc(NC(=O)Nc4ccc(C(F)(F)F)cc4)cc3C(=O)N([C@H](C)CO)C[C@H]2C)cc1,-75.2*
COCC(=O)N1CC[C@@]2(C[C@H](OCc3cccc(C)n3)CO2)C1,-5.9
COc1ccc(S(=O)(=O)NCCc2csc(-c3ccc(F)cc3)n2)cc1OC,24.0
CCC(C)NC(=O)Cn1ncc2c(N3CCOCC3)ncnc21 (centres undefined),12.8
Cc1cc(C)c2c(=O)n(Cc3nc(-c4ccccc4)oc3C)c(=O)n(Cc3ccco3)c2n1,33.1
CC(C)N1CCC(N2CCN(Cc3cc4ccccc4o3)CC2CCO)CC1 (centres undefined),-0.4
COc1ccc(-c2nc3c(s2)CN(C(=O)Nc2ccc(Br)cc2)CC3)cc1,-92.5*
NC(=O)c1cc(-c2ccnc3[nH]ccc23)ccc1Cl,-88.7*
CC(=O)N1CCC2(CC1)OC(=O)C(C)=C2C(=O)NCc1cccs1,181.1
CN(C)C(=O)N1CCC(c2nc3ccc(Nc4ccccc4)cn3n2)CC1,-9.2
C[C@@H]1CN([C@@H](C)CO)C(=O)c2c(c3ccccc3n2C)-c2ccccc2CO[C@H]1CN(C)Cc1cccc(C(F)(F)F)c1,-66.0
O=S(=O)(c1ccccc1F)N1CCC2(CC1)Nc1ccccc1-n1cccc12,-8.0
O=C(c1ccccc1)c1c(Cl)cc(C(F)(F)F)cc1Cl,-3.1
CCC(C)NC(=O)c1nc(-c2cccc(F)c2)n2c1CCCCC2 (centres undefined),-97.8*
Cc1cc(F)ccc1NC(=O)Cn1ncc2c(N3CCN(c4ccccn4)CC3)ncnc21,62.4
CN(C)CCN(C)Cc1c(C2CCNCC2)[nH]c2ncccc12,96.7
Cc1oc(-c2ccc(C(=O)NCCc3ccccc3)cc2)nc1CN1CCc2ccccc21,-126.9*
O=C(c1ccco1)N1CCOC2CC(COCc3ccccn3)CC21 (centres undefined),9.0
SMILES,Tg IFNy HTS
Cc1cc(C)cc(C(=O)NCCc2csc(-c3ccc(F)cc3)n2)c1,-81.7*
CN(C)C(=O)CN1C[C@]23CN(C(=O)c4cn(C)c5ccccc45)C[C@@H](C[C@@H]2S1(=O)=O)O3,8.4
COc1ccc(NC(=O)c2ccc(-c3ccc(-c4noc(C)n4)cc3C)cc2)cc1OCCN(C)C,-76.9*!
CNC(=O)c1cc(C2CCC(CNC(=O)c3n[nH]c4c3CCCC4)CC2)nc2ccccc12 (centres undefined),-41.2
Cc1ccc(SCc2cc(=O)oc3cc(O)ccc23)cc1,-28.7
CCn1c(=O)c(-c2nc(-c3ccccc3Cl)no2)c(O)c2ccccc21,-1.5
Cc1cc(C)n(Cc2nc(-c3ccc(NC(=O)Cc4ccccc4C)cc3)oc2C)n1,41.2
COc1cccc(-c2ccc3c(c2)O[C@H](CN(C)Cc2cccnc2)[C@@H](C)CN([C@@H](C)CO)S3(=O)=O)c1,-64.2
CCc1nnc(NC(=S)NC(=O)c2ccc(-c3ccccc3)cc2)s1,245.1
Nc1ncn([C@@H]2O[C@H](CO)[C@@H](O)[C@H]2O)c(=O)n1,-40.6
Cc1ccc(S(=O)(=O)N(CC(=O)N2CCC(C(N)=O)CC2)c2ccccc2F)cc1,10.5
COCCO[C@@H]1CCN(Cc2nccs2)[C@@H]1Cc1cccnc1,39.8
C=CCO[C@@H]1CN(c2ccc(C)nn2)[C@H]2CCCO[C@@H]12,-29.7
Cc1nc(CN2CCN(C)C3(CCN(C(=O)c4ccco4)CC3)C2=O)cs1,26.7
COCCNC(=O)Cn1ncc2c(N3CCN(c4ccccn4)CC3)ncnc21,129.2
Cc1ccc(Sc2c(Sc3ccc(C)cc3)c(=O)c2=O)cc1,-88.0*
O=C(N1CCOCC1)N1CCc2ncnc(-c3cccc(F)c3)c2CC1,-4.3
COc1ccc(C(=O)Nc2ccc3c(c2)nc(C(F)(F)F)n3C)cn1,20.3
O=C(Nc1ccc(OC(F)(F)F)cc1Br)c1cnccn1,-109.8*
O=C(Nc1nc(-c2ccccc2F)cs1)C1CC(=O)N(Cc2ccncc2)C1 (centres undefined),7.6
Cc1ccc(S(=O)(=O)Nc2ccc3c(c2)C(=O)N([C@@H](C)CO)C[C@H](C)[C@@H](CN(C)S(=O)(=O)c2cccs2)OCCCC[C@@H](C)O3)cc1,-90.4*
CCCC(=O)N1CCCN(c2nc(N)c3cc(OC)c(OC)cc3n2)CC1,18.5
O=C(C1CCCO1)N1CCCC(c2nc(-c3ccncc3)cc(=O)[nH]2)C1 (centres undefined),-22.4
